Cycloheximide cs – counter-screen for Shiga toxin inhibitors: cycloheximide protein synthesis inhibition; max response, %; 12% of 300,000 active; AID 2314; cell reporter, cycloheximide protein synthesis inhibition counterscreen; in the data active = max response mostly above about 13%, no sharp cut-off; inactive = mostly below about 14%; note: read at 38.3 µM for the half of the compounds with a filed dose
Shiga inhibitor – Shiga toxin inhibition; Vero cells, Shiga toxin protein synthesis inhibition reporter; inhibition, % at 38.7 µM; 9.2% of 290,000 active; in the data active = inhibition mostly above about 28%, no sharp cut-off; inactive = mostly below about 43%
Marburg entry inh – inhibitors of Marburg virus binding or cell entry; 1.8% of 300,000 active; Potency, µM (doses to about 37.8 µM), most hits filed as inhibitors; Marburg virus pseudotyped entry inhibition, cell reporter; AID 540276; calls by dose curve; tested in HEK293 cells
LASV entry inh – inhibitors of Lassa virus binding or cell entry; Lassa virus pseudotype entry inhibition, cell reporter; Potency, µM (series often up to 37.9 µM), usual class: inhibitors; 1.2% of 300,000 active; AID 540256; calls by dose curve; tested in HEK293 cells; note: nearly all actives have a fitted effect of over 50% in size
Pf growth 96h – P. falciparum growth inhibition at 96 hours | 6.9% of 320,000 active | Potency, µM (doses to about 28.7 µM), usual class: inhibitors | P. falciparum luciferase reporter growth, 96 h
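Two parasite generations (96 h, 37 C, 5% CO2) of compound exposure in infected erythrocytes (0.05% parasitemia, 2% hematocrit). Luciferase-reporter P. falciparum; decreased luminescence indicates inhibited growth, aimed at apicoplast-acting delayed death.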
Pf growth 48h – P. falciparum growth inhibition at 48 hours (one generation). P. falciparum luciferase growth in erythrocytes, 48 h. Potency, µM (doses to about 28.7 µM), actives largely listed as inhibitors. 5.9% of 310,000 active. AID 504832
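Growth was read as firefly luciferase luminescence after a 48 h, 37 C, 5% CO2 exposure of compounds to reporter-bearing P. falciparum cultures (0.1% parasitemia, 2% hematocrit final) in Albumax-supplemented RPMI 1640.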
Large screens that a line does not name were inactive. In the library only some 19% were active in any assay of this set; here they are far more common. Unless noted, calls come from the whole dose curve; as a rule, active = well fitted inhibition curve with a large enough effect; inconclusive = small, poorly fitted or top-dose-only effect, or another doubt; inactive = no such curve, though single readings can be large or run the other way.

COc1cc(/C=N/n2nnnc2N)cc(OC)c1OC	none (no result: Marburg entry inh, LASV entry inh)
CCOc1ccc(CCNC(=O)Cc2ccc(S(=O)(=O)N3CCOCC3)s2)cc1OCC	Pf growth 96h inconclusive, Pf growth 48h inconclusive (no result: Cycloheximide cs, Shiga inhibitor)
CCc1ccc(C(=O)Nc2cc3c(cc2Cl)OCCCO3)cc1	Cycloheximide cs 60, Shiga inhibitor 84, Marburg entry inh inconclusive, LASV entry inh inconclusive
O=C(CSc1nc2cc(Cl)ccc2o1)N1CCOCC1	none
CCOc1ccc2[nH]c(=O)c(CN(CCO)C(c3nnnn3C3CCCCC3)C(C)C)cc2c1 (stereo unspecified)	LASV entry inh inconclusive, Pf growth 48h 3.3µM
O=C(C1=C[C@H](c2csc3ccccc23)C[C@H](OCc2ccc(CO)cc2)O1)N1CCN(Cc2ccc3c(c2)OCO3)CC1	Pf growth 96h 4.15µM, Pf growth 48h inconclusive (no result: Marburg entry inh, LASV entry inh)
O=C(CC(c1ccccc1)c1ccccc1)Nc1ccc(Cl)cn1	Marburg entry inh inconclusive, LASV entry inh inconclusive (no result: Pf growth 48h)
CCc1nnc(NC(=O)C2Cc3ccccc3CN2S(=O)(=O)c2cccs2)s1 (stereo unspecified)	Cycloheximide cs 43.3, Shiga inhibitor 48.8, Pf growth 48h inconclusive
CC1CCCCN1C(=O)CSc1nnc(-c2cccs2)o1 (stereo unspecified)	Cycloheximide cs 48, Shiga inhibitor 67, Marburg entry inh inconclusive, LASV entry inh inconclusive
CCOC(=O)CNC(=S)N(Cc1ccc(C)cc1)Cc1ccc(C)o1	Marburg entry inh inconclusive, LASV entry inh inconclusive
CCOC(=O)c1c(NC(=O)CSc2nnc(C)c(=O)[nH]2)sc2c1CCCC2	none (no result: Pf growth 96h)
CC(=O)c1ccc(N2CCN(C(=O)c3n[nH]c4ccccc34)CC2)cc1	Marburg entry inh inconclusive, Pf growth 48h inconclusive
Cc1nc(N2CCOCC2)nc(Oc2ccccc2F)c1[N+](=O)[O-]	Pf growth 96h inconclusive
CC1CCCCC12NC(=S)N(c1ccccc1)N2 (stereo unspecified)	none
CCN(CC(=O)Nc1ccc(NC(C)=O)cc1)C(=O)c1sc2nc3n(c(=O)c2c1C)CCC3	none (no result: Cycloheximide cs, Shiga inhibitor, Marburg entry inh, LASV entry inh)
Oc1c(C=Nc2ccccc2)sc(=S)n1Cc1ccccc1	LASV entry inh inconclusive
COc1cc(-c2nc(-c3ccc(-c4ccccc4)nc3OC)no2)cc(OC)c1OC	none (no result: Marburg entry inh, LASV entry inh)
Cc1nnc(-c2ccc(N3CCCCCC3)c([N+](=O)[O-])c2)o1	Cycloheximide cs 14.8, Shiga inhibitor 50.3, Pf growth 96h inconclusive (no result: Marburg entry inh, LASV entry inh)
CN(C)/C=N/C(=S)Nc1cc(Cl)cc(Cl)c1	Pf growth 96h inconclusive
Cc1cc(=O)oc2cc(OCC(=O)N3CCN(C(=O)C4COc5ccccc5O4)CC3)ccc12 (stereo unspecified)	Pf growth 96h 13µM, Pf growth 48h inconclusive (no result: Marburg entry inh, LASV entry inh)
CCOC(=O)c1cccc(NC(=O)CSc2nnc(-c3ccncc3)n2CCCOC)c1	Marburg entry inh inconclusive, Pf growth 96h inconclusive
COCCNC(=O)C1CC(c2ccc([N+](=O)[O-])cc2)=NO1 (stereo unspecified)	none (no result: Marburg entry inh, LASV entry inh)
N#CC1=C(N)Oc2cc(Nc3ccccc3)ccc2C1c1ccncc1 (stereo unspecified)	Marburg entry inh 18µM, LASV entry inh inconclusive, Pf growth 48h inconclusive
O=Nc1ccc(NOC(=O)c2ccccc2)cc1	Cycloheximide cs 44, Shiga inhibitor 47, Marburg entry inh inconclusive
O=C(Nc1ncccc1O)c1ccc(S(=O)(=O)Nc2ccccc2)cc1	LASV entry inh inconclusive, Pf growth 96h inconclusive, Pf growth 48h 0.83µM (no result: Cycloheximide cs, Shiga inhibitor)
CCN(c1ccccc1)S(=O)(=O)c1ccc(Cl)nc1	Pf growth 96h inconclusive
Cc1cc(C(=O)N2CC(C)CC(C)C2)n(-c2ccccc2)n1 (stereo unspecified)	none (no result: Marburg entry inh, LASV entry inh)
CCOC(=O)N1CCN(C(=O)c2c[nH]c3ccc(S(=O)(=O)N(C)c4ccc(OCC)cc4)cc3c2=O)CC1	Marburg entry inh inconclusive, Pf growth 96h 13µM
COc1ccc(NC(=S)N2c3ccccc3CC2C)cc1OC (stereo unspecified)	none (no result: Marburg entry inh, LASV entry inh)
CCN(CC)S(=O)(=O)c1cccc(-c2nnc(SCC(=O)NCCC3=CCCCC3)n2N)c1	Marburg entry inh inconclusive, Pf growth 96h 12µM
Nc1c(-c2cccc([N+](=O)[O-])c2)nc2ccccn12	Cycloheximide cs 112, Shiga inhibitor 82, Marburg entry inh inconclusive, LASV entry inh inconclusive
CS/C(N)=N/N=C/c1ccc([N+](=O)[O-])cc1	Cycloheximide cs 30, Shiga inhibitor 75
CC(C)OC(=O)CSc1nc2c(c(C3CC=CCC3)c1C#N)CCC2 (stereo unspecified)	Marburg entry inh inconclusive, LASV entry inh inconclusive, Pf growth 96h inconclusive (no result: Pf growth 48h)
O=C(N/N=C/c1ccc(O)cc1)c1ccc(NC(=O)c2ccccc2Br)cc1	Marburg entry inh inconclusive, LASV entry inh 2.51µM, Pf growth 96h inconclusive
COc1ccc(N(C)S(=O)(=O)c2cccc(C(=O)NC3CCC(C)CC3)c2)cc1 (stereo unspecified)	Cycloheximide cs 16, Marburg entry inh inconclusive, LASV entry inh inconclusive, Pf growth 96h inconclusive
Oc1ccccc1C1N=C(c2ccccc2)NC(c2ccccc2)=N1	Pf growth 96h 1.7µM (no result: Pf growth 48h)
Cc1nn(-c2ccccc2)c2nc(N)c(C#N)c(-c3ccc(F)cc3)c12	Pf growth 96h inconclusive, Pf growth 48h 12µM
COc1ccc(/C=C2/SC(=O)N(CCNC(=O)C3CCCN3C(=O)c3cccs3)C2=O)cc1 (stereo unspecified)	Cycloheximide cs 32.1, Shiga inhibitor 63.1, Marburg entry inh inconclusive, Pf growth 96h inconclusive, Pf growth 48h inconclusive
COc1ccc(S(=O)(=O)N2CCc3ccccc32)cc1OC	Marburg entry inh inconclusive, LASV entry inh inconclusive
COc1cccc(C(=O)NN2CC(O)=C(c3nc4ccccc4s3)C2=N)c1	Marburg entry inh inconclusive
O=C(COC(=O)C1=COCCO1)Nc1ccc(F)cc1	none (no result: Cycloheximide cs, Shiga inhibitor)
CCc1ccc2[nH]c(=O)c(CN(Cc3nnnn3C3CCCC3)C3CCCCC3)cc2c1	Marburg entry inh inconclusive, Pf growth 48h 8.3µM
COc1ccc(C(C)=O)cc1CSc1ccc(S(=O)(=O)N2CCCCC2)cn1	Pf growth 48h inconclusive (no result: Cycloheximide cs, Shiga inhibitor, Marburg entry inh, LASV entry inh)
Cc1cc(OCC(=O)N2CCc3ccccc3C2)c(C)cc1Br	Cycloheximide cs 27, Shiga inhibitor 40, Marburg entry inh inconclusive, LASV entry inh inconclusive
COc1ccccc1CNC(=O)CS(=O)Cc1nc(-c2ccccc2C)oc1C (stereo unspecified)	Pf growth 96h 5.2µM (no result: Marburg entry inh, LASV entry inh, Pf growth 48h)
CCN1CCN(Cc2ccc(NC(=O)Nc3ccc(OC)cc3)cc2)CC1	Cycloheximide cs 21.0, Shiga inhibitor 42.4, Pf growth 48h inconclusive (no result: Marburg entry inh, LASV entry inh)
Cc1c(C(=O)Nc2ccc(Oc3ccccc3)cc2)sc2nc3n(c(=O)c12)CCC3	Marburg entry inh inconclusive, LASV entry inh inconclusive, Pf growth 96h 17µM, Pf growth 48h 12µM
CN1C(=O)Cc2cc(S(=O)(=O)N3CCN(c4ccc(Cl)cc4)CC3)ccc21	Pf growth 48h inconclusive
O=C(N/N=C/c1ccco1)c1ccc(NC(=O)c2ccccc2Cl)cc1	Pf growth 96h inconclusive
O=C(NCC(c1ccco1)N1CCN(c2ccccc2)CC1)OCc1ccccc1 (stereo unspecified)	Marburg entry inh inconclusive, LASV entry inh inconclusive, Pf growth 96h 4.1µM, Pf growth 48h inconclusive
O=C1CC2(CCCCC2)CC(=O)N1CCc1ccccc1	none (no result: Cycloheximide cs, Shiga inhibitor, Pf growth 96h, Pf growth 48h)
COc1ccccc1CC(=O)NC1CCCCCC1	Pf growth 96h inconclusive (no result: Marburg entry inh, LASV entry inh)
CC1C/C(=N/Nc2ccc([N+](=O)[O-])cc2[N+](=O)[O-])CC(C)(C)C1 (stereo unspecified)	Marburg entry inh inconclusive, Pf growth 96h inconclusive, Pf growth 48h 10µM
C#CCOCCOCCOCCNc1nc(N2CCN(C(=O)C(CCC(=O)O)n3cc(C(N)CC(C)C)nn3)CC2)nc(N2CCN(C(=O)C(Cc3cc4ccccc4[nH]3)n3cc(C(N)Cc4ccc(O)cc4)nn3)CC2)n1 (stereo unspecified)	none (no result: Marburg entry inh, LASV entry inh)
COc1cc(-c2nc(CCNC(=O)c3ccco3)cs2)cc(OC)c1OC	Pf growth 96h 10.4µM, Pf growth 48h inconclusive (no result: Marburg entry inh, LASV entry inh)
